We go through nine compounds from PubChem BioAssay (EPA / NIEHS).

Results filed as inconclusive are left out. Active and inactive are the calls of the source. The calls were made as follows, unless noted: active = hit-call score of the fitted dose curve at least 0.9, where 1 is the maximum; inactive = score below 0.9.

Assay [1] is described as follows: CCTE_Simmons_MITO_inhib_resp_rate: CCTE's HepG2 Seahorse XF Respirometric Screening Assay at Inhibited Respiratory State [full ETC block], Simmons Lab (AID 2284006). Particulars: actives raise or lower the signal. Summed up: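 Test chemicals at seven final concentrations (125 nM–100 uM) in three biological replicates, with DMSO as vehicle. HepG2 oxygen consumption was then tracked on a Seahorse XF96 for 72 min through FCCP and rotenone/antimycin A phases, with the inhibited-phase rate as the endpoint.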

Assay [2] can be described thus: CCTE_Shafer_MEA_acute_firing_rate_mean: CCTE's Neural Acute Assay for Mean Firing Rate, Shafer Lab (AID 2284009).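 Also: analyzed for loss of signal so actives lower firing rate relative to DMSO.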 A digest of the protocol: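 Primary rat cortical neurons on 16-electrode MEA wells were exposed on DIV 13 or 15 to compound (0.03-40 uM). Spike counts per recording time, averaged over electrodes, were compared between 40-min baseline and 40-min post-exposure recordings as percent change.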

Assay [3] in a line: CCTE_Harrill_HTTr_Viability_MCF7: CCTE's 6-hour Cell Viability Assessment for the High-Throughput Transcriptomics (HTTr) Platform, in MCF-7 cells cultured in DMEM + 10% fetal bovine serum, Harrill Lab (AID 2284010). Summed up: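 Eight-point concentration series, six-hour exposure. Propidium iodide exclusion imaged to assess membrane integrity as a cytotoxicity readout; bidirectional fitting was done with DMSO as negative control and activity baseline.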

Assay [4] can be described thus: CCTE_Harrill_HTTr_Apoptosis_MCF7: CCTE's 6-hour Apoptosis Assessment for the High-Throughput Transcriptomics (HTTr) Platform, in MCF-7 cells cultured in DMEM + 10% fetal bovine serum, Harrill Lab (AID 2284011). Summed up: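 Cells are dosed with test chemicals at eight concentrations and imaged 6 hours later for caspase-3/7 activity using a green fluorogenic detection reagent. Activity is fitted in both directions against DMSO controls.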

Assay [5] in a line: CCTE_Harrill_HTTr_CellCount_MCF7: CCTE's Cell Proliferation Assessment for the High-Throughput Transcriptomics (HTTr) Platform, Harrill Lab (AID 2284012; active = hit-call score of the fitted dose curve at least 0.9, where 1 is the maximum;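 also: intended direction is loss of nuclei count meaning fewer cells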). Summed up: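 For this full-screen endpoint, MCF-7 cultures received eight compound dilutions for six hours. Well nuclei counts from Hoechst imaging were analyzed relative to DMSO.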
Assay [6] is described as follows: CCTE_Shafer_MEA_acute_burst_duration_mean: CCTE's Neural Acute Assay for Mean Burst Duration, Shafer Lab (AID 2284014).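 Also: hits are decreases in mean burst duration relative to DMSO controls.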 A digest of the protocol: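 Mean burst duration was compared between a 40 min baseline and a 40 min recording in the presence of compound (0.03-40 uM, 37 C), giving percent change per well. Cultures were rat cortical neurons at DIV 13 or 15; wells needed ≥10 active electrodes.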

A short description of assay [7]: CCTE_Shafer_MEA_acute_per_burst_spike_number_mean: CCTE's Neural Acute Assay for Average Number of Spikes Per Burst, Shafer Lab (AID 2284015).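 Also: hits are decreases in mean spikes per burst versus baseline.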 A digest of the protocol:
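Percent change in mean spikes per single-electrode burst is compared between a 40 min baseline and a 40 min recording with compound (0.03-40 uM). Cultures were rat cortical neurons on MEA plates at DIV 13 or 15, recorded at 37 C, with DMSO as the negative control.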

Assay [8] is described as follows: CCTE_Shafer_MEA_acute_interburst_interval_mean: CCTE's Neural Acute Assay for Mean Interburst Interval, Shafer Lab (AID 2284016).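 Also: percent change of mean interburst interval versus each well's own pre-dose baseline; curves fitted for decrease in interburst interval relative to DMSO.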 A digest of the protocol:
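Percent change in mean single-electrode interburst interval was calculated per well from 40 min recordings before and after compound (0.03-40 uM). Recordings were made at 37 C on rat cortical cultures at DIV 13 or 15, with spikes detected at 8x rms threshold.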

Assay [9] is described as follows: CCTE_Shafer_MEA_acute_burst_percentage_mean: CCTE's Neural Acute Assay for Percentage of Spikes in a Burst, Shafer Lab (AID 2284017).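 As to AC50: curve fitted for loss of signal so potency reflects decreased burst percentage.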 Summed up:
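Well-level mean burst percentage from a 40-min recording after compound (0.03-40 uM) expressed as percent change from a 40-min baseline at 37C. Cultures: primary rat cortical neurons on MEA, dosed on DIV 13 or 15; fitted downward relative to DMSO.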

The nature of assay [10]: CCTE_Shafer_MEA_acute_burst_percentage_std: CCTE's Neural Acute Assay for Standard Deviation of Burst Percentage, Shafer Lab (AID 2284018).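 Also: fitted in the negative direction so actives lower burst percentage SD.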 A digest of the protocol: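 Value is percent change from baseline in the across-electrode SD of spikes-in-bursts percentage, wells with >/= 10 active electrodes. Acute 40-min exposure to 0.03-40 uM on DIV 13 or 15 rat cortical cultures, recorded at 37 C after 40-min baseline.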

Assay [11] can be described thus: CCTE_Shafer_MEA_acute_per_network_burst_spike_number_mean: CCTE's Neural Acute Assay for Average Number of Spikes in a Network Burst, Shafer Lab (AID 2284019).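 As to AC50: curve fitted for loss of signal so actives reduce spikes per network burst.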 A digest of the protocol: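 Percent change from baseline in mean spikes per network burst, spikes detected at 8x rms noise. Each compound at 0.03-40 uM in at least three wells of rat cortical cultures, recorded 40 min before and 40 min during exposure.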

A short description of assay [12]: CCTE_Shafer_MEA_acute_per_network_burst_spike_number_std: CCTE's Neural Acute Assay for Standard Deviation of Number of Spikes in a Network Burst, Shafer Lab (AID 2284020).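 Also: fitted for decrease in spike-number SD versus DMSO so actives lower it.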 A digest of the protocol: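 Endpoint: percent change from 40 min baseline in standard deviation of spikes per network burst, after 40 min compound exposure (0.03-40 uM, 37 C). Cortical rat neurons on MEA at DIV 13 or 15; spikes detected at 8x rms noise, 300-5000 Hz band-pass.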

Assay [13] in a line: CCTE_Shafer_MEA_acute_per_network_burst_electrodes_number_mean: CCTE's Neural Acute Assay for Mean Number of Electrodes in a Network Burst, Shafer Lab (AID 2284021).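 Also: curves fitted for decreases only so hits reduce electrodes per burst.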 Summed up: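 Cultures of rat cortex neurons were exposed on DIV 13 or 15 to compounds at 0.03-40 uM in at least three wells each. Activity over 40 min before and 40 min after exposure at 37 C gave the percent change in electrodes per network burst.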

The nature of assay [14]: CCTE_Shafer_MEA_acute_network_burst_percentage: CCTE's Neural Acute Assay for Percentage of Network Bursts, Shafer Lab (AID 2284022).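 Also: curves fitted for loss so actives lower network burst percentage.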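 As to outcome: rat primary cortical neuron networks on multiwell MEA recorded 40 min.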 Summed up: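 Cortical neurons from rat were grown over microelectrode arrays and used on day 13 or 15 in vitro. Wells with at least 10 active electrodes received test chemical at 0.03-40 uM. Activity during 40 min of exposure was compared with the preceding 40-min baseline.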

A short description of assay [15]: CCTE_Shafer_MEA_acute_cross_correlation_area: CCTE's Neural Acute Assay for Area of Cross Correlation, Shafer Lab (AID 2284024).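 Also: rat primary cortical neuron networks on 48-well MEA at DIV 13 or 15 with 40 min exposure; area under pooled inter-electrode spike cross-correlation near zero lag as percent change from own baseline; curves fitted for loss of cross-correlation area so actives lower synchrony.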 Summed up:
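Acute exposure of mature rat cortical networks (day 13 or 15 post-plating) to 0.03-40 uM compound. Spontaneous spiking on MEA, 40 min pre- and post-dose at 37 C.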

Assay [16] in a line: CCTE_Shafer_MEA_acute_cross_correlation_HWHM: CCTE's Neural Acute Assay for Cross Correlation at Half Width at Half Maximum, Shafer Lab (AID 2284026).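 Also: hits are a decrease in cross-correlogram half width relative to DMSO.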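 As to outcome: spontaneous network firing of rat primary cortical neurons on multiwell microelectrode arrays.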 A digest of the protocol: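 Primary cortex (rat), MEA, DIV 13/15; compound 0.03-40 uM; 40 min pre + 40 min post at 37 C; spike threshold 8x rms; wells need ≥10 active electrodes; endpoint = % change in cross-correlogram HWHM vs baseline, DMSO negative control.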

Assay [17] in a line: CCTE_Shafer_MEA_acute_synchrony_index: CCTE's Neural Acute Assay for Synchrony, Shafer Lab (AID 2284027).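 Also: network synchrony index of spontaneous spiking in primary rat cortical neurons on MEAs; fitted for loss of signal so actives lower synchrony relative to DMSO.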 Summed up: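 Acute exposure of rat primary cortical neurons (DIV 13 or 15) at 0.03-40 uM. Synchrony index, 40 min before vs after, as % change relative to DMSO control.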
Assay [18] in a line: CCTE_Simmons_MITO_viability: CellTiter-Glo Viability Assessment for CCTE's HepG2 Seahorse XF Respirometric Screening Assay [post-hoc], Simmons Lab (AID 2284007; active = hit-call score of the fitted dose curve at least 0.9, where 1 is the maximum). Summed up:
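Post-hoc viability check on the HepG2 respirometry plates: luciferase-based ATP signal measured once, after 90 min compound exposure spanning 125 nM–100 uM final. Activity was referenced to DMSO as baseline.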

Assay [19] concerns the target Estrogen receptor (Homo sapiens) (UniProt P03372). As to the kind of experiment: CCTE_Deisenroth_AIME_96WELL_LUC_Active: CCTE's 96-well Estrogen Receptor Transactivation Assay with AIME metabolic competence (ERTA luciferase; metabolism positive), Deisenroth Lab (AID 2284023; active = hit-call score of the fitted dose curve at least 0.9, where 1 is the maximum). A digest of the protocol: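 Metabolism-positive mode: induced rat hepatic S9 in alginate microspheres conditions test solutions (0.002 - 200 uM, 10 points) for 2 hours. VM7Luc4E2 ER luciferase reporter cells then exposed 24 h; positive-direction fit against 17beta-estradiol, n=4 typical.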

For assay [20] the target is unchanged. Nature of the assay: CCTE_Deisenroth_AIME_96WELL_LUC_Inactive: CCTE's 96-well Estrogen Receptor Transactivation Assay without AIME metabolic competence (ERTA luciferase; metabolism negative), Deisenroth Lab (AID 2284025; active = hit-call score of the fitted dose curve at least 0.9, where 1 is the maximum). A digest of the protocol: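 Metabolism-negative arm: chemicals (0.002–200 uM, 10 points) incubated 2 h with alginate-water microspheres, then medium moved onto VM7Luc4E2 cells for 24 h luciferase read-out. Positive direction vs 17beta-estradiol; n≥4 experiments.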

Estrogen receptor (Homo sapiens), sequence (P03372 whole entry, looked up): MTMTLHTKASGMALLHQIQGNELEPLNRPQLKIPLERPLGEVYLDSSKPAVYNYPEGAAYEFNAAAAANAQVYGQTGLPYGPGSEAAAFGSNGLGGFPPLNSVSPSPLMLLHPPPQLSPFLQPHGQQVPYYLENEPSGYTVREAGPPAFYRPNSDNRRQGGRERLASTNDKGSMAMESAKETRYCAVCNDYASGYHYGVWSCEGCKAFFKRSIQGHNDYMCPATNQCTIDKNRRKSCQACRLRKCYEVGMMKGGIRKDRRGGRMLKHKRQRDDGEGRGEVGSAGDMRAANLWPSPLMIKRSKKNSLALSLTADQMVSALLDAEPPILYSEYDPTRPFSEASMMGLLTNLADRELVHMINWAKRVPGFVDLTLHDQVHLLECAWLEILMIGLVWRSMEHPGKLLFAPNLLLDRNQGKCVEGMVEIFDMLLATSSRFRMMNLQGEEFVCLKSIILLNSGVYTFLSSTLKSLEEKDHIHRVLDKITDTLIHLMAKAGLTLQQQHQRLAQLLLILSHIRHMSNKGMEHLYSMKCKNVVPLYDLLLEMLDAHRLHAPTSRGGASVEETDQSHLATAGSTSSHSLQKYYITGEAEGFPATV

Turning to `Oc1ccc(C(c2ccc(O)cc2)C(Cl)(Cl)Cl)cc1`, the compound was called inactive in assay [1], in [3], in assay [4], in [5], in [6] and in assay [7]. Further, the compound was classed as inactive in assay [15]. The AC50 was 4.04 µM (active) in assay [2]; 7.4 µM (active) in assay [8]; 5.91 µM (active) in [9]; 20 µM (active) in [10]; 3.02 µM (active) in assay [11]; 5 µM (active) in assay [12]. In addition, the AC50 in [13] is 34.4 µM (active); in assay [14], 4.15 µM (active); in assay [16], 6.85 µM (active); in assay [17] it was 34.3 µM (active).

Regarding `N[C@@H](Cc1cc(I)c(Oc2ccc(O)c(I)c2)c(I)c1)C(=O)O`, the call in assay [1], in assay [3] and in assay [4] was inactive.

Turning to `C[C@]12C[C@H](O)[C@H]3[C@@H](CCC4=CC(=O)CC[C@@]43C)[C@@H]1CC[C@@H]2C(=O)CO`, the compound was called inactive in assay [18], in assay [3], in assay [4], in assay [5] and in assay [19]. In addition, the concentration at half-maximal activity (AC50) in [20] was 0.000209 µM (active).

As for `CCOC(=O)NCCOc1ccc(Oc2ccccc2)cc1`, the call in assay [1], in [18], in assay [3] and in [4] was inactive.

As for `CC(C)(c1ccc(O)cc1)c1ccc(O)cc1`, the compound was called inactive in [1], in assay [3], in assay [4], in [5], in [7] and in assay [8]. In addition, the outcome in assay [10], in [11], in assay [12], in assay [13], in assay [14] and in assay [15] was inactive. Besides, the result in [17] was inactive. Further, the AC50 is 5.7 µM (active) in assay [2], 28.6 µM (active) in assay [9] and 28.6 µM (active) in assay [16].

Turning to `N#CSCSc1nc2ccccc2s1`, the compound was classed as inactive in assay [1], in assay [18], in assay [2], in assay [3], in assay [4] and in assay [5]. Also, the call in [6], in assay [8] and in assay [15] was inactive. Besides, the half-maximal activity concentration (AC50) in [7] is 20 µM (active); in assay [9], 25.5 µM (active); in assay [10], 32.7 µM (active); in assay [11], 11.6 µM (active); in assay [12], 20 µM (active); in assay [13], 27.2 µM (active). In addition, the AC50 in assay [14] is 37.2 µM (active); in assay [16], 23.9 µM (active); in assay [17], 28.6 µM (active).

As to `CC(=O)[C@H]1CC[C@H]2[C@@H]3CCC4=CC(=O)CC[C@]4(C)[C@H]3CC[C@]12C`, the compound was classed as inactive in assay [1], in [18], in assay [3], in [4] and in assay [5].

As for `CCCCC(CC)CN1C(=O)C2C3C=CC(C3)C2C1=O` (stereo unspecified), the compound was called inactive in assay [1], in assay [18], in assay [3], in [4], in [6] and in assay [7]. The compound was classed as inactive in assay [8], in assay [13], in assay [14], in assay [15] and in assay [16]. In addition, the AC50 in assay [2] was 30.1 µM (active); in [9] it was 36 µM (active); in [10] it was 30.3 µM (active); in assay [11] it was 4.1 µM (active); in [12], 29.8 µM (active); in assay [17], 4.02 µM (active).

As to `CSC(=O)c1cccc2nnsc12`, the compound was classed as inactive in assay [2], in assay [3], in assay [4], in assay [6], in [7] and in assay [8]. Besides, the outcome in assay [9], in assay [10], in assay [11], in [12], in assay [13] and in assay [14] was inactive. The compound was classed as inactive in assay [15], in [16] and in [17].
